# Screens deposited in PubChem by several laboratories.
# Rows were chosen to be rich in hits. Some 2.3% of all compounds tested hit in one or more screens of this group.
# Shn3 3UTR inh: inhibitors of Schnurri-3 3'UTR reporter in osteoblasts. Clone20 osteoblast Shn3 3'UTR firefly luciferase, 24 h. 360,000 tested, 0.52% active. inhibition, % at 12.5 µM;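 active means mean inhibition of at least 75% with every replicate also reaching 75%; inconclusive means mean inhibition at least 75% but some replicate below; inactive means mean inhibition below 75%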;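 further: 0% = median of neutral control wells and 100% = pilot-screen positive control compound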
# 697 NFkB inh: lowers PMA/ionomycin-induced NF-kB signal in 697 B cells; 330,000 tested, 0.33% active; 697 B-cell NF-kB luciferase reporter, 16 h; AID 435022; inhibition, % at 4 µM; in the data active means inhibition above about 35%
# Jurkat NFkB inh: inhibitors of the PMA/ionomycin-induced NF-kB reporter in Jurkat cells | PMA/ionomycin-induced NF-kB luciferase reporter, luminescence | AID 435003 | 330,000 tested, 0.53% active | inhibition, % at 4 µM; in the data active means inhibition above about 50%
# Gli-Sufu block: antagonists of Gli-Sufu signaling | Sufu-KO-LIGHT fibroblasts, Gli luciferase reporter luminescence | inhibition, % at 5 µM | 340,000 tested, 0.74% active;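 active means inhibition above about 55%, limit read from the data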;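 further: 0% = DMSO-treated cells and 100% = wells with medium but no cells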
# LMP1 NFkB inh: Epstein-Barr LMP1 NF-kappaB reporter inhibition | LMP1-induced NF-kappaB luciferase reporter cells, luminescence | inhibition, % at 12.5 µM | 350,000 tested, 0.69% active; in the data active means inhibition above about 41%; inconclusive means no clear call, values can overlap the other calls;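 further: 0% = neutral control wells and 100% = reference inhibitor control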
# TRPM1 prom inh: inhibitors of MITF-driven TRPM1 promoter in melanoma cells | SK-MEL-5 TRPM1 promoter luciferase, 24 h | inhibition, % at 12.5 µM | 330,000 tested, 0.83% active;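 active means mean inhibition across replicates of 60% or more, whatever share of single replicates reaches that level; inconclusive means some that reach 60%, reason not given; inactive means mean inhibition across replicates below 60%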
# * hit, by the source's call; ? = inconclusive; nt = no result given.
SMILES,Shn3 3UTR inh,697 NFkB inh,Jurkat NFkB inh,Gli-Sufu block,LMP1 NFkB inh,TRPM1 prom inh
COC(=O)c1ccc2c(c1)C(C)(C)C(/C=C/c1ccccc1O)=[N+]2C,97*,-34,32,65*,-22,105*
CCN(CC)S(=O)(=O)c1cccc(-n2c(O)c(C=Nc3ccccc3C(=O)O)c3ccccc3c2=O)c1,-18,27,39,-6,58*,54
Cc1ccc(-c2nc(C(=O)NCCCN(C)C)cc3c2[nH]c2ccccc23)cc1,-11,6,-36,7,-5,76*
CCSc1ccccc1C(=O)N1CCN(Cc2ccc3c(c2)OCO3)CC1,-2,8,-7,1,14,1
COc1ccccc1NC(=O)Nc1nc(C(N)Cc2ccc(C(F)(F)F)cc2)cs1 (configuration not stated),82*,nt,nt,nt,nt,nt
Cc1cc(C(=O)COC(=O)c2cccnc2Cl)c(C)n1CC1CCCO1 (configuration not stated),56,-145,-90,41,65*,58
Cc1sc2nc(CN(C(=O)c3cccs3)C3CCCC3)[nH]c(=O)c2c1C,9,-42,-3,3,9,-6
CN(C)CCNC(=O)c1cccc2ccc(-c3ccc(-c4ccccc4)cc3)nc12,-5,nt,nt,18,-2,70*
CCOC(=O)OC(C)OC(=O)[C@@H]1N2C(=O)[C@@H](NC(=O)[C@H](N)c3ccccc3)[C@H]2SC1(C)C (some centres not stated),9,15,-5,-14,56*,0
Cn1cc([N+](=O)[O-])c(C(=O)Nc2sc3c(c2C#N)CCC3)n1,95*,-38,11,-16,-8,68*
COC(=O)n1c(=S)oc2cc(Cl)ccc21,nt,15,-3,nt,nt,nt
O=C(O)CCc1ccc(-c2ccc(Br)cc2)n1-c1cccc(O)c1,-23,7,-6,4,6,24
COc1ccc(/C=N/n2c(SC)nnc2-c2ccccc2)cc1C,-14,0,27,8,-6,12
Cn1cccc1C(=O)NC(=O)COC(=O)CC12CC3CC(CC(C3)C1)C2,-11,4,-2,-6,0,3
Cc1ccc(CCNC(=O)CC2Oc3ccc(C)cc3NC2=O)cc1 (configuration not stated),-12,6,4,3,2,nt
OC(c1cc(-c2cccc(Cl)c2)nc2ccccc12)C1CCCCN1 (configuration not stated),90*,nt,nt,1,-37,98*
O=C(O)c1ccc2c(c1)-c1nc3ccccc3n1C2=O,12,1,7,2,-8,15
O=S(=O)(c1cccc(Cl)c1)N1CCSc2ccccc21,-11,8,-2,-15,-9,nt
COc1ccc(NC(=O)C2CCCN(S(=O)(=O)c3cccc4nonc34)C2)c(OC)c1 (configuration not stated),-5,21,4,3,63*,-2
Cc1cccc(CN2C(=O)/C(=C\c3ccc(C(=O)NCCCN4CCN(C)CC4)cc3)Oc3ccccc32)c1,12,-12,40,nt,-1,94*
CC1CCCC(NC(=O)COC(=O)CCC(=O)c2cccs2)C1C (configuration not stated),-7,23,8,10,57*,6
O=C(CSc1nc(-c2ccco2)cc(C(F)(F)F)n1)Nc1cccnc1,-2,-11,41,8,3,28
O=C(NCc1ccc2c(c1)OCO2)C(=O)NCC(c1ccco1)N1CCN(c2ccccc2)CC1 (configuration not stated),6,-48,-9,8,0,12
CCCCc1ccc(S(=O)(=O)N2CCC3(CC2)OCCO3)cc1,32,7,7,7,-1,-1
CCC(=O)Nc1cc2c3c(c1)CCN3C(=O)CC2,0,0,8,-11,1,2
SMILES,Shn3 3UTR inh,697 NFkB inh,Jurkat NFkB inh,Gli-Sufu block,LMP1 NFkB inh,TRPM1 prom inh
Clc1ccc2c(NCCNC3CCCCC3)ccnc2c1,45,nt,nt,21,2,95*
CN1CCN(Cc2cn(C)nc2-c2ccccc2F)CC1c1ccccc1 (configuration not stated),9,21,-2,19,4,0
COc1ccc(OC)c2nc3c(C(=O)NCCN(C)C)cccc3nc12,41,nt,nt,-35,-2,73*
Brc1ccc2ncnc(NCc3ccccc3)c2c1,75,-20,36,43,60*,4
Cc1c(C)n(C(=O)CSc2nccn2C)c2ccccc12,3,-19,-7,3,-4,11
CC(C)(C)C(=O)/C(=C/c1ccc(Cl)cc1)n1cncn1,?,-21,48,-7,-6,94*
O=C(CN1CCOCC1)Nc1nc2cc([N+](=O)[O-])ccc2s1,-7,-17,0,-10,-12,-3
